The list shows a part of the results. Values without a mark were called inactive. Activity calls are given as the source filed them.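 How the source made its calls: active means mean inhibition across replicates above the hit cutoff set in the primary screen (cut at about 15% in these data); inactive means the rest.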

The assay deals with Acyl-protein thioesterase 1 (Homo sapiens) (UniProt O75608). Kind of assay: inhibition of human lysophospholipase 1 – biochemical, fluorescence polarization, FP-Rh probe ABPP, counter-screen for PME1 inhibitor project, confirmation (AID 2233).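 Further: loss of FP-Rh probe labeling of LYPLA1 seen as lower polarization; 0% = LYPLA1 with DMSO and 100% = wells lacking LYPLA1 enzyme.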 Conditions: recombinant LYPLA1, FP-Rh probe fluorescence polarization; at 5.9 µM; stronger effect = higher value. (In general: Polarisation of emitted light reports the rotation of a fluorescent probe.)
Chain of Acyl-protein thioesterase 1 (Homo sapiens) (O75608 whole entry, looked up): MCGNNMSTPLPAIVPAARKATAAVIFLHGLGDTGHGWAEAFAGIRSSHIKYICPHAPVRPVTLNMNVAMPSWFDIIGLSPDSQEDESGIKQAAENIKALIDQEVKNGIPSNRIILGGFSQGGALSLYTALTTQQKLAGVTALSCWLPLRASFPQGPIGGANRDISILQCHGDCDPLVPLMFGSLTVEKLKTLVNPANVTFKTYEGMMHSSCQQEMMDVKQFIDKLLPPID
Consider `CCC(=C/c1sc2ccc3ccccc3c2[n+]1C)/C=C1\Sc2ccc3ccccc3c2N1C`, for which the inhibition was 78.8% (active).
Next, `CN(CCOc1ccccc1)C(=O)c1cc(COc2c(F)cccc2F)on1`: 12.1%; `CCN1CCN(CCNC(=O)c2ccc3c(c2)NC(=O)/C(=C\c2ccc(OC)c(OC)c2)S3)CC1`: 19.4% (active); `O=C(c1ccc(-c2ccccc2)cc1)C1CCCN(C(=O)c2cncs2)C1` (stereo not drawn): 30.7% (active).
For the compound `COc1ccccc1C(=O)NC(CCSC)C(=O)N1CCN(C/C=C/c2ccccc2)CC1` (stereo not drawn), the inhibition was 19.9% (active).
As to `CCN1C(=O)/C(=C2/Sc3ccccc3N2CCCS(=O)(=O)O)SC1=S`, the inhibition was 9.65%.
Next, `O=C(CCn1c(SCC(=O)c2ccccc2)nc2ccccc2c1=O)NCc1ccc(F)cc1`: -4.57%.
Regarding `Cc1ccc(N2CCN(C3=NC(=O)/C(=C\c4cccs4)S3)CC2)cc1`, the inhibition was 37% (active).
As for `Cc1cccc(N2CCN(C(=O)CN(C)S(=O)(=O)c3ccc4c(c3)CCC(=O)N4)CC2)c1C`, the figure is 26.9% (active); as for `CCOc1ccccc1N1CCN(C(=O)c2ccc3[nH]c(C)c(C)c3c2)CC1`, 29.3% (active).
For `CCOc1ccc(C(=O)NC(=S)Nc2ccc(N3CCOCC3)c(Cl)c2)cc1[N+](=O)[O-]`, the inhibition is 24.6% (active).
As for `Cc1ccc(S(=O)(=O)N2CCC(C(=O)N[C@@H](C)C(=O)NCc3ccco3)CC2)cc1`, the figure is 2.78%; as for `CCCCn1c(N)c(N(CCC(C)C)C(=O)CC2OC(=O)c3ccccc32)c(=O)[nH]c1=O` (stereo not drawn), 0.51%.
As for `O=c1[nH]n(-c2cccc(Cl)c2)c2ncccc12`, the figure is 2.75%; as for `COCCOC(=O)c1sc(=S)n(CCOC)c1N`, 13.4%; as for `CSc1c(SCc2ccccc2)cnn(Cc2ccccc2)c1=O`, 2.84%.
On to `O=c1[nH]n(-c2ccc([N+](=O)[O-])cc2)c(=O)c2ccccc12`, for which the inhibition is 17.7% (active).
Turning to `O=C(COc1ccc(Cl)cc1)N1CCN(c2cccc(C(F)(F)F)c2)CC1`, the inhibition was 31.6% (active).
As for `COc1ccc(N2CC(C(=O)NCCN3C(=O)S/C(=C\c4cccnc4)C3=O)CC2=O)c(OC)c1` (stereo not drawn), the figure is 1.04%; as for `COc1ccc(-c2nc(CS(=O)CC(=O)NCc3ccccn3)c(C)o2)cc1` (stereo not drawn), 16.5% (active); as for `COc1cccc(NC(=O)N2CCCC2C(=O)NC2CCCCC2)c1` (stereo not drawn), 2.88%.
As for `O=C(CN1CCN(c2cccc(Cl)c2)CC1)Nc1ccc(S(=O)(=O)N2CCOCC2)cc1`, the inhibition is 23.3% (active).
As for `C=CCNC(=O)c1sc(SC)cc1-c1ccc(Cl)cc1`, the inhibition was 23.5% (active).

Usually inhibition stands for the change of the read-out against control, counted positive when it falls.

Source of the values: PubChem BioAssay AID2233 (The Scripps Research Institute Molecular Screening Center, 2010).
